# Hits are enriched below; roughly 3.2% of the tested compounds scored in any of these assays.
# BRCA1 expr act = activators of BRCA1 expression; AID 624202; Potency, µM (series often up to 46.1 µM), for the others: top-dose activation, usual class: activators; MCF7-BRCA1-FFLuc reporter, luminescence, 48 h; response scale: scaled: vehicle 0%, 10 µM genistein 100%; actives 1.1% (n = 380,000); also: potency is read from the fitted curve at half-maximal effect; nearly all actives have a fitted effect of over 80% in size
#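 Compounds are tested at multiple concentrations on MCF7 BRCA1-luciferase reporter cells seeded at 2000 per well; after 48 h, a single luminescence end-point is taken and curves fitted to the normalized data.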
# Nrf2 activator = activators of Nrf2 (ARE) signaling. AREc32 ARE-luciferase reporter (MCF7-derived line), luminescence, 24 h. Potency, µM (highest dose often 46.1 µM), without a hit: at the highest dose activation, hits mostly activators. actives 0.31% (n = 410,000). AID 624171; also: potency is read from the fitted curve at half-maximal effect; % of control where 0% means no effect; nearly all actives have a fitted effect of over 65% in size
#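 Reporter line AREc32 (ARE-Fluc), seeded overnight in OPTI-MEM with 5% FBS; compound pin-transferred, 24 hr at 37 deg C, 5% CO2; luminescent read-out.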
# IL2 activator = IL-2 activation | actives 0.065% (n = 360,000) | IL-2 activation reporter assay, cell-based qHTS; stimulated with anti-CD3/CD4/CD28 beads; in transgenic mouse T cells | activation, % (series mostly up to about 46 µM); in the data active = activation above about 50%; inconclusive = mostly about 30% to 49%; also: 0% is about no effect
#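 First, unstimulated transgenic mouse T cells were exposed to compound for 60 min. Next, anti-CD3/anti-CD4-coated beads with anti-CD28 were added. Finally, after 18 h at 37 degrees C, EGFP and DsRed were imaged.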
# A549 viability = counter-screen for Nrf2 inhibitors: cytotoxicity in A549 cells; Potency, µM (top dose mostly 46 µM), for the others: at the top dose activity change, negative = cytotoxicity, usual class: inhibitors; A549 ARE-Fluc cells, CellTiter-Fluor viability, 18-24 h; actives 0.16% (n = 390,000); also: potency is read from the fitted curve at half-maximal effect; % is scaled to controls: 0 for no effect and ±100 for the full control effect
#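 A549 ARE-Fluc cells in 5% FBS OPTI-MEM, 5000 cells/well, rested 2 h then exposed to compounds in concentration-response for 18-24 h at 37 °C. Viability by CellTiter-Fluor fluorescence (Ex 405/Em 525) after 30 min; luciferase luminescence (BugLite, 15 min, RT) read afterwards.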
# p53 reactivation = re-activators of mutant p53 | H1299 p53-A138V BP100-luciferase reporter, luminescence, 24 h | Potency, µM (titrated, usually from 92.2 µM), without a hit: at the highest dose activity change, positive = activation, hits mostly activators | actives 0.063% (n = 320,000); also: potency is read from the fitted curve at half-maximal effect; % of control where 0% means no effect; nearly all actives have a fitted effect of over 45% in size
#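 H1299 (p53-null), stable ts p53-A138V + BP100-Luc; 1000 cells/well, Opti-MEM/10% FBS; cpd 4 pt, 1:5; 24 h, 37 deg C, 5% CO2; detection reagent 10 min RT; luminescence.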
# Nrf2 inh = Nrf2 pathway inhibition | AID 504444 | A549 ARE-Fluc reporter, luciferase luminescence, 18-24 h | actives 2.1% (n = 360,000) | Potency, µM (top dose mostly 46 µM), for the others: at the highest dose activity change, negative = inhibition, usual class: inhibitors; also: potency is read from the fitted curve at half-maximal effect; % is scaled to controls: 0 for no effect and ±100 for the full control effect; nearly all actives have a fitted effect of over 60% in size
#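 Reporter: ARE-Fluc in A549. Exposure: 18-24 h, 37 °C, 5% CO2, 5% FBS OPTI-MEM. Readouts: fluorescent cytotoxicity (CellTiter-Fluor), then luminescent Nrf2 signal after BugLite.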
# An asterisk follows results filed as active; ? = inconclusive; / = no result shown; ! = repeats disagree; [ ] = remark or other dose. Unless noted, calls follow the shape of the dose curve; as a rule, active = well fitted curve in the direction sought with a large enough effect; inconclusive = small, poorly fitted or top-dose-only effect, or another doubt; inactive = no such curve, though single readings can be large; an effect the other way counts as inactive or inconclusive.
SMILES,BRCA1 expr act,Nrf2 activator,IL2 activator,A549 viability,p53 reactivation,Nrf2 inh
CCOC(=O)C1=C(C)NC(C)=C(C(=O)OCC)C1c1cn(-c2ccccc2)nc1-c1ccco1,-7%,5%,-2,-9%,-7%,-13%
Cc1ccc(SCCC(=O)N/N=C/c2ccncc2)cc1,0%,0%,-1,6%,2%,15µM*
CC(C)(C)OC(=O)NCCCCCNC(=O)c1nc[nH]c1C(=O)NCc1ccc(CNC(=O)OC(C)(C)C)cc1,-76%,-2%,-1,?,1%,13µM*
CC(=O)NC(Cc1ccc([N+](=O)[O-])cc1)C(=O)NCC(N)C(=O)c1ccccc1 (configuration not stated),-41%,/,/,/,/,/
O=C(Nc1cc(Cl)ccc1-n1cncn1)c1ccco1,-22%,10µM*,-1,2%,/,1%
Cc1ccc(OCC(=O)Nc2ccc(C)c(F)c2)c([N+](=O)[O-])n1,6.3µM*,2%,2,-1%,?,?
CCN(Cc1ccccc1)c1ccc(/C=N/NC(=O)c2cccc(S(=O)(=O)N3CCOCC3)c2)cc1,-56%,3%,1,-22%,1%,12µM*
Cn1c2ccccc2c(=O)c2ccc(C#Cc3ccccn3)cc21,11µM*,5%,0,-1%,14%,-9%
O=C(c1cccc(C(=O)N(c2ccccn2)C2CCCCC2)c1)N(c1ccccn1)C1CCCCC1,-35%,6%,-1,-15%,-1%,16µM*
CC(C)(C)c1ccc(-c2noc(CCC(=O)Nc3cccnc3)n2)cc1,?,-2%,-3,-2%,13%,0.26µM*
Cc1cc(OCC(=O)Nc2ccc(N3CCN(C(=O)c4ccco4)CC3)cc2)cc(C)c1Cl,-45%,-1%,-2,-21%,-1%,8.2µM*
C/C(=N\NC(=O)c1ccc2c(c1)OCO2)c1ccc2c(c1)OCO2,7.9µM*,2%,-3,-1%,?,?
Cc1cc(C)n2c(Nc3ccc(C(C)C)cc3)c(-c3ccsc3)nc2n1,/,0%,/,?,/,-80%
Cc1cc2c(s1)c1cnn(Cc3ccc(C(=O)O)cc3)c(=O)c1n2C,/,/,/,1%,/,4%
COc1cc(C2C=C(Nc3ccccc3)C(=O)N2c2ccccc2)ccc1O (configuration not stated),40%,3%,0,?,7%,18µM*
Cc1cccc(OC2=NS(=O)(=O)c3ccccc32)c1,/,/,/,8%[65.3 µM],/,-7%[65.3 µM]
Cc1cc(O)ccc1Nc1cc(-c2cccc(N(C)C)c2)ncn1,5.6µM*,7%,0,/,/,/
Cc1ccc(C)c(S(=O)(=O)Nc2ccc3sc(C)nc3c2)c1,-74%,-1%,-1,-10%,3%,?
O=C(CCn1nc(-c2ccccc2)c2ccccc2c1=O)NN1CCOCC1,0%,0%,1,4%,-1%,-8%
Cc1cc2c(s1)c1cnn(Cc3c(F)ccc(C)c3F)c(=O)c1n2C,/,/,/,0%,/,-13%
Cc1ccc(NC(=O)Cc2nc(-c3c[nH]c(C(=O)N4CCCC4)c3)cs2)c(C)c1,-44%,9%,1,0%,-4%,21µM*
N#Cc1c(N2CCOCC2)nsc1-c1ccc(C(F)(F)F)cc1,5µM*,4%,2,15%,3%,5%
O=c1[nH][nH]cc1C=Nc1ccccc1O,-46%,13µM*,-4,-10%,11%,25%
CC1CCCN(S(=O)(=O)c2ccc(C(=O)Nc3nnc(-c4ccccn4)o3)cc2)C1 (configuration not stated),-25%,2%,-1,0%,-1%,13µM*
CCN(C(=O)Cn1cc(C(=O)c2ccc(F)cc2)c(=O)c2ccc(C)nc21)c1cccc(C)c1,/,4%,/,-3%,/,-13%
SMILES,BRCA1 expr act,Nrf2 activator,IL2 activator,A549 viability,p53 reactivation,Nrf2 inh
O=C(Cn1nc(C(F)(F)F)c2c1CCCC2)Nc1cccc(Cl)c1,/,-4%,/,?,/,/
COc1ccc(CC(=O)c2ccc(O)cc2O)cc1,?,0%,0,-1%,18%,10%
Cc1c(CCOC(=O)c2ccc(N3CCOCC3)c([N+](=O)[O-])c2)sc[n+]1CC#N,-88%,10%,-3,?,?,16µM*
Cc1cc(C)cc(C(=O)NCC(=O)N2CCN(c3cccc(Cl)c3)CC2)c1,-11%,0%,-2,-20%,1%,21µM*
S=C(Nc1ccc(Nc2ccccc2)cc1)Nc1ccccn1,-49%,3%,0,?,1%,21µM*
COc1cc(C2C(=O)N(C3CCCCC3)CC(=O)N2CCc2ccccc2)ccc1OC(C)C (configuration not stated),/,0%,/,6%,/,/
CCCN(CCC)C(=O)C1CCN(c2cc(C)nc3c(-c4ccc(Cl)cc4)c(C)nn23)CC1,-6%,0%,/,0%,/,3%
COc1ccc(NC(=O)c2ccc(COc3ccccc3Br)o2)cc1OC,-39%,7%,2,-14%,-10%,23µM*
COc1ccc(CCNC(=O)c2oc(=O)c3ccccc3c2-c2ccccc2)cc1OC,/,6%,/,14%,/,/
Cc1nn(CCCC(=O)Nc2cccc(F)c2)c(=O)c2c1sc1ccccc12,/,-1%,/,-13%,/,2.6µM*
O=C(CCNS(=O)(=O)c1ccc2c(c1)CCN2C(=O)C1CC1)Nc1ccc(Cl)cc1,-5%,-1%,/,1%,/,/
N#Cc1c(-c2cccs2)cc(-c2ccccn2)nc1N,-43%,7.9µM*,0,1%,?,/
COc1ccc(NC(=S)NC2CCCC2)c(OC)c1,5%,0%,0,15%,/,1%
CCOC(=O)c1ccc(NC(=O)c2ccc(CN3CCOCC3)cc2)cc1,0%,4%,-1,?,-15%,5.2µM*
CCN1CCN(Cc2ccc(NC(=O)c3ccc(C)c(NC(=O)c4cncc(-c5cccs5)c4)c3)cc2C(F)(F)F)CC1,-45%,-3%,-1,?,/,8.2µM*
O=C(CSc1ccc(Br)cc1)NC1CCCCCC1,71%,0%,-5,0%,28%,27%
O=C(COc1ccc(Cl)cc1Cl)NCc1ccco1,10µM*,6%,0,7%,?,11%
CCNC(=O)CSc1nc2cc(S(=O)(=O)Nc3ccc(OC)cc3)ccc2o1,-16%,2%,-2,1%,-2%,9%
COc1ccc(C(=O)Nc2ccc(SC(F)F)cc2)cc1,1.3µM*,2%,0,3%,?,2%

# High-throughput results from PubChem.
